The list is not random: actives were taken first. Their share in the collection is about 4.6%.
ADAM17 inh: ADAM17 inhibitors, primary screen, biochemical, QFRET; AID 720648, 2013; recombinant ADAM17, EDANS/DABCYL FRET peptide cleavage; Disintegrin and metalloproteinase domain-containing protein 17 (Homo sapiens), P78536; 0.83% of 370,000 active; inhibition, % at 6.95 µM;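 active = inhibition above the mean of compounds lying between control limits plus 3 SD, set per campaign, cut at about 8.5% in these data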;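 also: 0% = DMSO-only wells as the low control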
KLK7 zymogen act: proKLK7 zymogen activators, primary screen, biochemical, fluorescence intensity. Kallikrein-7 (Homo sapiens), P49862. purified proKLK7, EDANS-DABCYL substrate fluorescence; 100% is mature enzyme control, 0% vehicle. activation, % at 7 µM. 0.9% of 370,000 active;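 active = activation above the mean of all tested compounds plus 3 SD, computed per campaign excluding outliers beyond control limits, cut at about 13% in these data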
FAS TE block: FAS thioesterase domain inhibitors, primary screen, biochemical, fluorescence intensity, uHTS | Fatty acid synthase (Homo sapiens), P49327 | recombinant FAS-TE, OMFH fluorogenic substrate, fluorescence endpoint | inhibition, % at 15 µM | 0.67% of 360,000 active;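 active = compounds whose normalised, plate-corrected inhibition of enzyme fluorescence in the single-dose primary screen is 50% or more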;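 also: 0% = DMSO with enzyme and 100% = substrate without enzyme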
ADAM10 inh: human ADAM10 inhibitors, primary screen, biochemical, QFRET, HTS; inhibition, % at 7 µM; 0.62% of 370,000 active; recombinant ADAM10, EDANS/DABCYL FRET peptide cleavage, 3 h;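 active = inhibition above a per-campaign cutoff equal to the mean of compounds falling between control-based bounds plus 3 SD, cut at about 20% in these data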;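 also: 0% = DMSO wells while the 100% control is not disclosed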
NR3A LBD binder: binders of NR3A ligand-binding domain, primary screen, biophysical, differential scanning fluorimetry, uHTS; Tm shift relative to glycine control, % at 25 µM; 2.5% of 340,000 active; Glutamate receptor ionotropic, NMDA 3A (GRIN3A) ligand-binding domain; NR3A LBD differential scanning fluorimetry, Tm shift; 0% = protein alone, 100% = glycine-bound protein;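 active = melting temperature shift of at least 10% of the positive control shift, at one fixed dose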
FAS-TE inh conf: FAS thioesterase domain inhibitors, confirmation, biochemical, fluorescence intensity, single concentration. recombinant FAS-TE, OMFH fluorogenic substrate. 45% of 2,300 active. shares compounds with FAS TE block. inhibition, % at 15 µM;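 active = compounds inhibiting the enzyme by at least 50% at 15 µM in any one of the replicates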;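 also: 0% = enzyme with DMSO only and 100% = wells lacking enzyme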
* = called active by the depositor; i = inactive; · = not tested or not shown.

SMILES	ADAM17 inh	KLK7 zymogen act	FAS TE block	ADAM10 inh	NR3A LBD binder	FAS-TE inh conf
O=C(Cn1c(=O)c2cccn2c2cccnc21)NCCCN1CCN(c2ccccc2)CC1	-7	·	·	-11	·	·
CCn1c(=N)c(S(=O)(=O)c2ccc(C)cc2)cc2c(=O)n3ccccc3nc21	-49	1	·	-134	·	·
CCOC(=O)N[C@@H](Cc1cccnc1)C(=O)N1CCC[C@H]1C(=O)NCCc1ccccc1Cl	0	0	·	7	·	·
COC(=O)c1cc(NC(=S)NCc2ccc(Cl)cc2)cc(C(=O)OC)c1	7	0	51*	2	25*	36
COc1cc(NC(=O)c2ccccn2)ccc1NC(=O)c1ccccc1Cl	6	·	·	9	·	·
COc1ccc(C/C(N)=N/OC(=O)c2cccc([N+](=O)[O-])c2)cc1	-1	0	54*	8	14*	48*
Cc1ccc(S(=O)(=O)ON2C(=O)c3ccccc3C2=O)c(C)c1	-53	0	75*	-155	22*	94*
COCCCNC(=O)c1ccc(Cn2c(=O)c3ccccc3n(Cc3ccc(C(C)C)cc3)c2=O)cc1	-2	0	·	-2	·	·
CCn1c(C)c(C(C)=O)c(N2CCN(C(c3ccccc3)c3ccccc3)CC2)nc1=S	0	0	70*	3	-5	61*
CSc1ccc(C=Nn2c(-c3cc(C)[nH]n3)n[nH]c2=S)cc1	-5	0	·	-4	·	·
CCCC1NC(=O)c2cc3ccccc3cc2-n2c1nc1cc(Cl)ccc1c2=O (stereo unspecified)	0	0	73*	4	·	35
Cc1c[nH]c2cccc(-c3ccc(OCc4ccccc4)cc3)c12	3	-1	·	-3	·	·
O=C1CC(c2cccc([N+](=O)[O-])c2)c2c(ccc3ccccc23)N1 (stereo unspecified)	0	1	55*	-4	-19	49*
CC(C)c1nc2sc3c(=O)[nH]cnc3c2c2c1CCC2	-44	-6	-2	-135	1	·
Cc1ccc(CN2CCCCC(NC(=O)c3ccc(F)c(F)c3)C2=O)cc1 (stereo unspecified)	-3	0	·	0	·	·
Cc1cccc(CCNC(=O)CSc2nc3c([nH]2)c(=O)n(C)c(=O)n3C)c1	-4	0	·	-9	·	·
Cc1cc(C)c2c(=O)n3c(nc2c1)C(Cc1ccccc1)NC(=O)c1cc2ccccc2cc1-3 (stereo unspecified)	-1	-1	86*	-2	·	5
C[C@H](CO)N1C[C@H](C)[C@@H](CN(C)S(=O)(=O)c2cccs2)Oc2ccc(NC(=O)Nc3ccc4c(c3)OCO4)cc2C1=O	3	0	4	0	-2	·
COc1cccc(NC(=O)NCCCN2CCN(c3ccc(F)cc3)CC2)c1	-5	0	-1	-5	-1	·
COc1ccc(-c2nnc(SC)nc2-c2ccc(OC)c([N+](=O)[O-])c2)cc1[N+](=O)[O-]	2	-1	69*	1	-1	-1
CC(=O)Nc1ccc(/C=N/NC(=O)c2cc(-c3ccco3)nc3ccccc23)cc1	-85	-10	0	-340	0	·
Cc1cc(NS(=O)(=O)c2ccc(NC(=O)CSc3nnc(-c4ccccn4)n3-c3ccccc3)cc2)nc(C)n1	-1	0	·	-3	·	·
Oc1ccc(/C=N/Nc2ccc(C(F)(F)F)cn2)c(O)c1	-4	-2	10	-10	·	·
COc1ccc(-c2nn(-c3ccccc3)cc2C=O)cc1[N+](=O)[O-]	-2	0	6	8	-1	·
O=C(CCC(=O)N1CCN(C2c3ccccc3-c3ccccc32)CC1)Nc1nnc(C(F)(F)F)s1	0	0	·	2	·	·
SMILES	ADAM17 inh	KLK7 zymogen act	FAS TE block	ADAM10 inh	NR3A LBD binder	FAS-TE inh conf
O=C(c1nn2c(C(F)(F)F)cc(-c3cccs3)nc2c1Cl)N1CCCc2ccccc21	-1	0	68*	-5	-1	-3
Cn1c(=O)c2cc(NC(=O)NCCc3ccccc3)ccc2n1Cc1ccccc1	i	8	-1	i	·	·
CC(NC(=O)c1ccc([N+](=O)[O-])cc1Cl)C1CC2CCC1C2 (stereo unspecified)	4	-1	57*	12	-1	66*
CCOc1ccc2c(c1)C(NC(C)=O)C(=O)N2CCN1CCOCC1 (stereo unspecified)	-2	0	-3	-7	-3	·
Cc1cccc(C2=NN(c3ccccc3)[C@@H](C(=O)N3CCOC3=O)[C@@H]2c2ccc([N+](=O)[O-])cc2)c1	7	0	92*	13	8	17
C=CCN1C(=O)[C@@H](CC(=O)NCc2cccc(C(F)(F)F)c2)[C@]2(C(=O)OC)CCCCC=C12	1	-1	·	0	·	·
CC(C)c1ccc(/C=N/Nc2cc(N3CCOCC3)nc(N3CCOCC3)n2)cc1	2	0	89*	2	-8	90*
CCN1C(=O)[C@H]2[C@@H](c3ccc(-c4ccccc4)cc3)N[C@@](Cc3ccccc3)(C(=O)OC)[C@H]2C1=O	-1	0	37	8	1	·
O=C(Nc1ccc(F)cc1)C(c1ccccc1)N1CCN(S(=O)(=O)c2ccc3ccccc3c2)CC1 (stereo unspecified)	5	0	86*	20	7	18
CCS(=O)(=O)Nc1ccc2c(c1)C(=O)N(C)[C@@H]1CC[C@H](CC(=O)OC)O[C@H]1CO2	-1	0	·	-1	·	·
O=C1CC(c2cccc([N+](=O)[O-])c2)c2cc3c(cc2N1)CCC3 (stereo unspecified)	1	0	51*	12	-2	33*
Cc1ccc(S(=O)(=O)N2CCOCC2)cc1NC(=O)CSc1nc2ccccc2c(=O)n1Cc1ccccc1	-1	-1	50*	-5	14*	24
COc1cc(C2NCC(c3ccc(Cl)cc3Cl)c3c2[nH]c2ccccc32)cc(OC)c1OC (stereo unspecified)	22*	1	66*	47*	-1	27
O=C1c2ccccc2C(=O)N1OS(=O)(=O)c1ccc(F)cc1	-32	1	71*	-85	2	50*
COC(=O)C1=C(C)N(Cc2ccccc2C(F)(F)F)C(=NCc2cccc(C(F)(F)F)c2)NC1CCc1ccccc1 (stereo unspecified)	-2	-1	·	-12	·	·
Cc1ccc2cc3cc(C(=O)N4CC(C)CC(C)C4)oc3nc2c1 (stereo unspecified)	-1	1	82*	-17	2	42
COc1ccc(C2CC(c3cccs3)=NN2C(=O)CSc2nc(=O)n3cc(C)ccc3n2)cc1 (stereo unspecified)	1	0	53*	-4	3	4
O=C(NCC1COc2ccccc2O1)c1ccc(NC(=O)c2cccc(F)c2)cc1 (stereo unspecified)	1	0	·	0	·	·
COc1ccc(Cn2cc(CN3[C@@H](CC(C)C)COc4ccc(Cl)cc4S3(=O)=O)nn2)cc1	0	0	·	5	·	·
O=C(N/N=C/c1ccccc1Br)c1ccc(CSc2cccc3cccnc23)cc1	-21	-1	42	-69	3	·
COC(=O)c1ccccc1S(=O)(=O)NC(=O)[C@H]1O[C@@H](n2ccc(=O)[nH]c2=O)[C@H](O)[C@@H]1O	1	0	·	-7	·	·

Assay outcomes as filed in PubChem BioAssay.
